The source of these data is PubChem BioAssay AID2685 (National Center for Advancing Translational Sciences (NCATS), 2010).

Among all 320,000 compounds or so, about 2,100 (0.66%) were called active. Roughly 53% stayed inconclusive and do not appear here. This is one part of a sample in which actives are shown more often than they occur. Calls come from the whole dose curve; as a rule, active = well fitted inhibition curve with a large enough effect in the signal ratio, with a control signal flat (not every such curve was filed as active); inconclusive = small, poorly fitted or top-dose-only effect, or effect the other way, or a change in a side signal; inactive = flat fitted curve, though single readings scatter; the % refers to the signal ratio. Where a SMILES comes first, the peptide text is derived from it. [ ]: non-standard residue; d: D form. The star is where a group is joined. ξ: configuration not given here. ξF = NC(Cc1ccccc1)C(=O)O; Cbz = O=C(OCc1ccccc1)*
Potency is the fitted concentration of half-maximal effect.

A short description of this experiment: qHTS Assay for Lipid Storage Modulators in Drosophila S3 Cells.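 For cell number change: cells counted by Cell Tracker Red CMTPX staining in the red channel.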 As to conditions: BODIPY lipid droplet fluorescence, 18-24 h, cells fed with added oleic acid; cell number change: measured here: cell count max response; series mostly up to 46.1 µM. Summed up:
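Drosophila S3 cells loaded with oleic acid (400 uM, as added) and compounds at several concentrations; lipid droplets imaged by 488-nm laser-scanning cytometry, 500–530 nm intensity and object ratio to cell channel. Percent activity normalized to 20 uM Triacsin C.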
On the technique in general: Quantitative high-throughput screening tests each substance at several concentrations.
Consider `COc1ccc(NC(C)=O)cc1S(=O)(=O)Nc1ccc(OCc2ccccc2)cc1`, for which the Potency result was “inactive” and the cell number change is -6.41%.
Taken in the same sequence, the figures for `O=C(CCCCC(=O)NCCc1ccccc1)NCCc1ccccc1` were “inactive” and -15.5%.
For `COc1ccc(NC(=O)c2cc(S(=O)(=O)N3CCOCC3)cn2C)cc1Cl`, the Potency entry is “inactive” and the cell number change was -8.07%.
For the compound `COc1ccc(Oc2coc3c(CN4CCOCC4)c(O)ccc3c2=O)cc1`, the Potency result is “inactive” and the cell number change is 10.6%.
Turning to `O=C1Nc2ccc(Br)cc2C12NNc1ccccc1O2` (stereo not drawn), the Potency was 23.1 µM (active).
Take `CCOc1ccc(CN2CCC(=O)NC2=O)cc1`: the Potency entry is “inactive” and the cell number change was -4.82%.
As to `O=C(Nc1cccc(C(=O)Nc2cccc(Br)c2)c1)c1ccccc1`, the Potency was 5.8 µM (active) and the cell number change was 0.351%.
For the compound `O=C(O)c1cccc(Nc2ncnc3ccccc23)c1`, the Potency is 25.9 µM (active) and the cell number change was -4.45%.
Taken in the same sequence, the figures for `CCOc1cc(C(=O)OCC(=O)N(C)c2ccccc2)cc(OCC)c1OCC` were “inactive” and 9.01%.
Taken in the same sequence, the figures for `O=C(CC1C(=O)NCCN1Cc1c(F)cccc1Cl)NCCCn1ccnc1` (stereo not drawn) were “inactive” and 8.35%.
For `Cc1ccc(NC(=O)CCNS(=O)(=O)c2ccc3[nH]c(=O)oc3c2)c(Cl)c1` the same measures were “inactive” and -2.47%.
Regarding `CN(C)C(=O)C(OC(=O)c1ccc2c(c1)CCCC2)c1ccccc1` (stereo not drawn), the Potency was 0.58 µM (active) and the cell number change is 15.3%.
Taken in the same sequence, the figures for `CCCCN(C(=O)C1CC(=O)N(Cc2ccc(C)cc2)C1)c1c(N)n(CCCC)c(=O)[nH]c1=O` (stereo not drawn) were “inactive” and 2.26%.
Take `CCc1cccc(OCC(=O)Nc2cc(S(=O)(=O)N3CCOCC3)ccc2N2CCCC2)c1`: the Potency is 13 µM (active) and the cell number change worked out at -12.1%.
Taken in the same sequence, the figures for `CSc1sc(C(=O)OC(C)C)c2c1C(=O)CC(C)(C)C2` were “inactive” and -5.28%.
For `CCC(C)(C)NC(=O)C(c1ccc(F)cc1)N(CCOC)C(=O)CCC(=O)Nc1nccs1` (stereo not drawn) the same measures were 14.6 µM (active) and 3.04%.
For `COc1ccc(C(=O)COC(=O)C(CCSC)NC(=O)COc2ccccc2)cc1` (stereo not drawn) the same measures were “inactive” and -12.5%.
Regarding `CS(=O)(=O)N(CC(=O)NCC1CCCO1)c1ccc(F)c(Cl)c1` (stereo not drawn), the Potency is 14.6 µM (active) and the cell number change was -13%.
With `COc1cc(C(=O)N2CCN(C(=O)C3CC3)CC2)cc(OC)c1OC`, the Potency was 14.6 µM (active) and the cell number change is 0.295%.
For the compound `Cc1ccc(S(=O)(=O)NC(=O)Nc2ccc(OC(F)F)cc2)cc1`, the Potency result was “inactive” and the cell number change amounted to 7.38%.
For `CCC1(c2ccc(F)cc2)NC(=O)N(CC(=O)c2cc(C)n(C3CC3)c2C)C1=O` (stereo not drawn) the same measures were “inactive” and -20.6%.
For `Cc1cc2c(NCc3ccccc3)ncnc2s1` the same measures were “inactive” and -12.9%.
`CCOC(=O)c1cnc2c(C)c(-c3ccccc3)[nH]n2c1=O`: the Potency result is “inactive” and the cell number change stood at 6.05%.
Taken in the same sequence, the figures for `O=C(c1cccs1)N1CCC(c2nc3c(nnn3Cc3cccc(Cl)c3)c(=O)[nH]2)CC1` were “inactive” and -4.62%.
Taken in the same sequence, the figures for `Cn1cnc(S(=O)(=O)N2CCN(c3cccc(C(F)(F)F)c3)CC2)c1` were “inactive” and 3.98%.
For `O=C(CN(Cc1ccccc1)C(=O)CCC(=O)Nc1nccs1)NCc1ccccc1` the same measures were “inactive” and -17.1%.
As for `CSc1nnc(N2C(=O)C(O)=C(C(=O)c3ccco3)C2c2cccc(Cl)c2)s1` (stereo not drawn), the Potency result is “inactive”.
As to `CCOC(=O)CNC(=O)C(Cc1ccccc1)NC(=O)OCc1ccccc1` (stereo not drawn) (Cbz-[ξF]-Gly-OEt), the Potency entry was “inactive”.
Regarding `O=C(CCCn1c(=O)c2sccc2n(CC(=O)NCC2CCCO2)c1=O)NCc1ccco1` (stereo not drawn), the Potency entry was “inactive” and the cell number change was 3.33%.
Consider `Cc1occc1C(=O)N1CCN(c2ccc(Cl)c(Cl)c2)CC1`, for which the Potency entry was “inactive”.
Same read-out and setting: in the case of `Cc1cccc(C(=O)Nc2c3c(nn2C(C)(C)C)CS(=O)(=O)C3)c1` it was “inactive”; in that of `Cn1c(=O)c(C(=O)NCc2ccccc2)c(O)c2ccccc21`, “inactive”.
On to `COC(=O)c1ccc(-n2c(C)ccc2-c2ccccc2)cc1`, for which the Potency result is “inactive”.
With `CCN1C(=O)c2cccc3c(Cl)ccc1c23`, the Potency entry was “inactive” and the cell number change is -17.2%.
On to `COc1ccc(C2=NN(C(=O)CSc3ncccn3)C(c3ccc(OC)cc3)C2)cc1` (stereo not drawn), for which the Potency entry was “inactive” and the cell number change was found to be -13.6%.
For `CCOC(=O)c1cc2sc(C)cc2n1CC(=O)NCCc1ccccc1` the same measures were “inactive” and 5.86%.
`O=C(CCCC(=O)OCC(F)(F)C(F)F)Nc1ccc(NC(=O)CCCC(=O)OCC(F)(F)C(F)F)cc1`: the Potency entry is “inactive” and the cell number change was 25.6%.
Taken in the same sequence, the figures for `NS(=O)(=O)c1ccc(N=Nc2c(O)c(C(=O)O)cc3ccccc23)cc1` were “inactive” and -8.07%.
Taken in the same sequence, the figures for `Cc1cc(C)nc(CCNC(=O)C2CCC(=O)N(Cc3ccccc3F)C2)n1` (stereo not drawn) were “inactive” and 14.5%.
For `CCc1cc(=O)oc2cc(OCC(=O)NCCCN3CCCC3=O)c(Cl)cc12` the same measures were 16.4 µM (active) and 11.6%.
Consider `CCOc1ccc(NC(=O)[C@@H](NC(=O)c2ccco2)C(C)C)cc1`, for which the Potency entry is “inactive” and the cell number change is 4.17%.
For `C/C(=C\c1cc2ccccc2o1)C1Nc2cccc3cccc(c23)N1` the same measures were “inactive” and 7.96%.
For `COc1ccccc1/C=C/C(=O)OCC(=O)NCc1ccco1` the same measures were “inactive” and 4.89%.
Taken in the same sequence, the figures for `CCc1c(C)sc(NC(=S)NC(C)C2CCCO2)c1C(=O)OC` (stereo not drawn) were “inactive” and 8%.
`COc1cc(C2CC(c3cccs3)=NN2C(=O)CCl)ccc1OC(F)F` (stereo not drawn): the Potency is 11.6 µM (active) and the cell number change came out at 6.96%.
Taken in the same sequence, the figures for `O=C1Nc2cc(C(=O)NCCCN3CCCC3)ccc2S/C1=C\c1ccccc1` were “inactive” and -4.94%.
For `CNc1cc(C)c(C#N)c2nc3ccccc3n12` the same measures were “inactive” and -18.9%.
For `COc1ccc(NC(=O)C2CSC(C)(C)N2C=O)cc1` (stereo not drawn) the same measures were “inactive” and 7.51%.
With `CCCCCCN1C2=NCCCN2c2ccccc21`, the Potency entry was “inactive” and the cell number change was determined as -6.55%.
Taken in the same sequence, the figures for `COCCC(=O)N1CCC(Oc2ccc(C(=O)NCc3cc(C)n(C)n3)cc2)CC1` were “inactive” and -14.5%.
Regarding `CC1(C)CC(=O)C2=C(C1)OC(N)=C(C#N)C2c1ccsc1` (stereo not drawn), the Potency entry was “inactive”.
The same measure, in the same setting: for `CCN(C(=O)CSc1nnc(-c2ccccc2)n1C)C1CCS(=O)(=O)C1` (stereo not drawn) the value was “inactive”; for `Cc1ccc(NC(=O)CNC(=O)c2ccc(Br)o2)nc1`, “inactive”.
Take `Cc1c(N=Cc2cccnc2)c(=O)n(-c2ccccc2)n1C`: the Potency result is “inactive” and the cell number change is 7.08%.
For `Cc1ccc(N(C)S(=O)(=O)c2c[nH]c3ccc([N+](=O)[O-])cc23)cc1`, the Potency entry was “inactive” and the cell number change was 2.95%.
Taken in the same sequence, the figures for `Cc1c(C(=O)NCCSCc2ccccc2)cccc1[N+](=O)[O-]` were “inactive” and -1.45%.
For `COc1ccc(NC2CCCN(C(=O)c3ccncc3)C2)cc1` (stereo not drawn) the same measures were “inactive” and -9.17%.
For `O=C(CSc1ccc([N+](=O)[O-])cn1)Nc1nccs1` the same measures were 18.4 µM (active) and 2.83%.
Turning to `CCc1nc2ccccc2n1CCC(=O)O`, the Potency result is “inactive” and the cell number change was -14.7%.
